DSG3 Ab inh: inhibitors of pemphigus antibody binding to human desmoglein-3; P32926; DSG3-coupled beads, scFv-anti-DSG3-GFP binding, flow cytometry; hits give low values; binding (percent of control), % at 10 µM; 310,000 compounds, 0.48% hits;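 active means binding more than 3 SD below its plate's average and above zero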;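 further: hits lower antibody fragment binding to DSG3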
DAGLB inh: diacylglycerol lipase beta (human) inhibition; Q8NCG7; HEK293T DAGLB membrane lysate, EnzChek fluorogenic substrate; inhibition, % at 5.17 µM; 340,000 compounds, 0.059% hits; AID 504411; in the data active means inhibition above about 34%;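 further: 0% = enzyme with vehicle and 100% = wells lacking enzyme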
Target sequence (Q8NCG7 whole entry, looked up): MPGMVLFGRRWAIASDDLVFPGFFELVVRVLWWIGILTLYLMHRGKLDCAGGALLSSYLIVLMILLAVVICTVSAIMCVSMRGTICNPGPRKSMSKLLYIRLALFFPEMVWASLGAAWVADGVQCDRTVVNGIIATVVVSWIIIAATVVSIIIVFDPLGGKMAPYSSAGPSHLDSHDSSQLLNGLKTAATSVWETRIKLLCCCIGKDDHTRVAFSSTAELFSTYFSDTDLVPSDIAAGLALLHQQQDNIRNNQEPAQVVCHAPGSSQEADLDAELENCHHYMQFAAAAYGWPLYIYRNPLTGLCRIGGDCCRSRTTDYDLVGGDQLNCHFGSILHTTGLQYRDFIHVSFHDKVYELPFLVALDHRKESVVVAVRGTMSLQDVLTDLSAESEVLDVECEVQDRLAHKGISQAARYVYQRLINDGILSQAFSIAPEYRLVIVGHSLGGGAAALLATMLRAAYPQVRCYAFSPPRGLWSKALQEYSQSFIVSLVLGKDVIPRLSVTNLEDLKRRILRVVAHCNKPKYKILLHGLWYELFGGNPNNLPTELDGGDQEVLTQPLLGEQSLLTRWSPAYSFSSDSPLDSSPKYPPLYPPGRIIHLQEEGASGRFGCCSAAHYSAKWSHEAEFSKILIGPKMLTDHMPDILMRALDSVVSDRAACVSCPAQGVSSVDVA
NadD inh: NadD (S. aureus) enzyme inhibition; inhibition, % at 20 µM; AID 602399; 360,000 compounds, 0.78% hits; purified NadD enzyme, colorimetric absorbance read-out; in the data active means inhibition above about 26%
rCAG RNA binder: binds r(CAG) RNA repeats | r(CAG) RNA repeat, TO-PRO-1 dye displacement fluorescence | inhibition, % at 3 µM | 370,000 compounds, 1.3% hits | AID 651821;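 active means inhibition above the plate cutoff, the mean of all test compounds on that plate plus 3 SD, cut at about 35% in these data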;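 further: 0% = DMSO alone and 100% = 100 µM mitoxantrone as full dye displacement; higher means more dye released from RNA so lower well fluorescence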
MsrA inhibitor: inhibits bovine methionine sulfoxide reductase A | purified bovine MsrA, absorbance read-out | inhibition, % at 15.5 µM | 360,000 compounds, 0.75% hits | AID 651718; in the data active means inhibition above about 4.5%;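 further: 0% = vehicle wells with enzyme and 100% = reference inhibitor wells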
bovine MsrA act: bovine methionine sulfoxide reductase A activation. purified bovine MsrA, absorbance read-out. activation, % at 10.6 µM. 360,000 compounds, 0.3% hits. AID 602163; in the data active means activation above about 7.5%;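 further: 0% = vehicle and 100% = reference activator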
rCAG binder conf: r(CAG) RNA repeat binding, confirmation; TO-PRO-1 dye displacement fluorescence; AID 652065; shares compounds with rCAG RNA binder; 4,300 compounds, 70% hits; inhibition, % at 3 µM;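 active means inhibition above a per-plate cutoff, the mean inhibition of sample wells plus 3 SD, cut at about 35% in these data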;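 further: loss of TO-PRO-1 fluorescence as compound displaces dye from 1x1 AA loop RNA; 0% = DMSO only wells and 100% = 100 µM mitoxantrone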
DNA CAG counter: disrupts DNA CAG TO-PRO-1 complex, flagging rCAG hits | AID 652068 | inhibition, % at 3 µM | shares compounds with rCAG RNA binder | 4,300 compounds, 94% hits | d(CAG) DNA oligo TO-PRO-1 dye displacement, fluorescence;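 active means inhibition above its plate's cutoff, the mean test-well inhibition plus 3 SD, cut at about 4.8% in these data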;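 further: 0% = DNA dye mix with DMSO and 100% = 100 µM mitoxantrone; hits displace the dye from DNA and so lower well fluorescence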
DNA CAG DR: disrupts DNA CAG TO-PRO-1 complex in dose response; shares compounds with rCAG RNA binder; DNA CAG/GTC duplex TO-PRO-1 dye displacement fluorescence; IC50, µM; 250 compounds, 20% hits; in the data active means IC50 below about 10 µM
* = called active by the depositor; i = inactive; ? = inconclusive; . = no result given. In the library only some 3.2% were active in any assay of this set; here they are far more common.

SMILES | DSG3 Ab inh | DAGLB inh | NadD inh | rCAG RNA binder | MsrA inhibitor | bovine MsrA act | rCAG binder conf | DNA CAG counter | others
O=c1c(-c2c(O)cc(O)c3c(=O)cc(-c4ccc(O)cc4)oc23)c(-c2ccc(O)cc2)oc2cc(O)cc(O)c12 | . | 3.3 | 30.0 | 48.6* | 2.5 | -5.8 | 35.9* | 16.0*
CSc1ncc(Cl)c(C(=O)Nc2nnc(SC/C=C/c3ccccc3)s2)n1 | 119.1 | 12.1 | -3.2 | 66.3* | 1.0 | -6.8 | 67.0* | 20.1*
CCCOc1cccc(C2C(C(=O)c3ccc(C)o3)=C(O)C(=O)N2c2nc(C)c(C(C)=O)s2)c1 (stereo unspecified) | 101.6 | 10.1 | 17.7 | 35.9* | 1.9 | -2.7 | 56.9* | 18.3* | DNA CAG DR=i
CCOc1cc(/C=N/NC(=O)C(N)=O)cc(Br)c1O | 91.6 | -1.4 | 2.4 | 36.3* | 4.2 | -15.1 | 1.0 | 0.0
O=C1CC(=Nc2ccc([N+](=O)[O-])cc2)NN1c1c(Cl)cc(Cl)cc1Cl | 104.2 | 13.8 | 27.7 | 48.5* | 2.1 | -2.6 | 48.7* | 32.2*
O=C(Cn1nnc(-c2ccccc2)n1)N/N=C/c1cc([N+](=O)[O-])ccc1O | 113.1 | 2.1 | -1.8 | 7.5 | -0.5 | -1.1 | . | .
CCOC(=O)C1=C(C)N=c2s/c(=C\c3ccc(OCC(=O)O)c(OC)c3)c(=O)n2C1c1ccc(OC)cc1 (stereo unspecified) | 104.8 | -2.6 | 6.5 | 54.2* | 2.5 | -1.4 | 74.8* | 37.5*
CNC(=S)Nc1cc(S(=O)(=O)Nc2cc(Cl)ccc2Cl)ccc1N1CCCC1 | 104.3 | 10.5 | 17.7 | 36.9* | 0.8 | -2.4 | 43.5* | 18.9*
Cc1ccc(S(=O)(=O)N2CCN(C(=O)Cc3ccccc3)CC2)cc1C | ? | -1.3 | 3.2 | 0.4 | 0.8 | -0.7 | . | .
CC(C)(C)c1ccc(C(=O)CC(Sc2ccc(Cl)cc2)C(=O)O)cc1 (stereo unspecified) | 98.5 | 10.1 | 13.1 | 41.1* | -0.3 | -5.7 | 52.1* | 17.7*
CC(=O)Nc1ccc(C(=O)Nc2ccc(S(=O)(=O)N3CCOCC3)cc2)cc1 | 111.8 | 0.0 | 0.9 | 1.6 | -0.1 | -1.1 | . | .
C/C(=N\Nc1nc2ccccc2s1)c1ccc(Br)s1 | 97.6 | -3.5 | -0.8 | 35.4* | 0.4 | -3.4 | 16.8 | 8.7*
CCOc1ccc(CCN2C(=S)N([C@@H](Cc3ccc(O)cc3)CN3CCC[C@@H]3CN3C(=S)NC[C@@H]3Cc3ccccc3)C[C@@H]2Cc2ccccc2)cc1 | . | . | 26.6 | 12.4 | 0.5 | 1.9 | . | .
CCC(c1nnnn1-c1ccc2c(c1)OCCO2)N1CCc2ccccc2C1 (stereo unspecified) | . | . | -2.3 | 4.7 | -0.9 | -0.9 | . | .
O=C(O)C(c1ccccc1)N1C(=O)/C(=C\c2ccc(-c3ccccc3Cl)o2)SC1=S (stereo unspecified) | 105.7 | 10.3 | 22.0 | 44.5* | 0.5 | -5.2 | 87.2* | 62.9*
O=C(N/N=C/c1ccccn1)c1ccccc1 | 113.3 | 1.6 | 1.4 | 0.6 | 0.8 | -1.0 | . | .
C=CCNc1nc2ccccc2nc1NS(=O)(=O)c1ccc(F)cc1 | 100.4 | 4.1 | -3.1 | 21.1 | 0.9 | 2.2 | . | .
COc1ccc(/C=C2\SC(=S)N(C(C(=O)O)c3ccccc3)C2=O)c(OC)c1 (stereo unspecified) | 99.3 | 16.8 | 6.2 | 79.1* | -0.3 | -4.5 | 79.5* | 45.4*
NNC(=O)c1cc(NS(=O)(=O)c2cccs2)cc(NS(=O)(=O)c2cccs2)c1 | 89.4 | 9.6 | 6.6 | 41.9* | -0.9 | 0.1 | 8.7 | 4.7*
O=C(OCc1cn(Cc2c(F)cccc2F)nn1)N1CCOCC1 | . | . | . | 1.3 | . | . | . | .
Cc1c(/C=C2\SC(=Nc3cccc(C(=O)O)c3)NC2=O)c2ccccc2n1C | 93.2 | 5.1 | 6.8 | 44.6* | 2.3 | -6.6 | 39.6* | 14.7*
FC(F)(F)c1cc(Oc2ccc(Cl)cc2)nc(-c2ccccn2)n1 | 95.3 | 0.1 | -0.5 | -2.4 | 2.2 | -1.5 | . | .
CCCCCC(=C/c1ccccc1)/C=N/Nc1ccc(S(=O)(=O)N2CCOCC2)cc1[N+](=O)[O-] | 116.0 | 0.6 | 5.0 | 2.5 | 0.2 | 1.0 | . | .
COc1cc(NS(=O)(=O)c2ccc(NC(=S)NC(=O)c3ccc(F)c(F)c3)cc2)nc(OC)n1 | . | 4.8 | -0.2 | 49.3* | 3.1 | -3.8 | 53.9* | 11.9* | DNA CAG DR=>29.9
O=C(Nc1cc(S(=O)(=O)Nc2ccccc2Cl)ccc1O)c1cc2c(s1)CCCC2 | 96.2 | 1.1 | 27.2 | 47.8* | 0.7 | -3.0 | 66.9* | 25.8*
SMILES | DSG3 Ab inh | DAGLB inh | NadD inh | rCAG RNA binder | MsrA inhibitor | bovine MsrA act | rCAG binder conf | DNA CAG counter | others
O=c1[nH]c(CN2CCN(c3ccccc3O)CC2)nc2ccccc12 | 101.1 | -3.4 | 3.0 | 2.8 | -1.1 | 1.2 | . | .
Cc1ccc(NC(=S)NC(=O)/C=C/c2ccco2)c(O)c1 | 100.8 | 1.2 | 2.4 | 34.9* | 1.7 | -3.0 | 38.3* | 15.2*
O=C(Nc1cccc(-c2nc3ccccc3o2)c1)c1cccnc1 | 122.8 | -0.6 | -5.0 | 0.3 | -0.4 | -2.9 | . | .
O=c1c2ccccc2c(-c2cccc(C(F)(F)F)c2)nn1-c1ccccc1 | . | -9.4 | -7.6 | -1.1 | -0.6 | -2.5 | . | .
O=C(O)c1cc(O)c2c(c1)[C@H]([C@H]1c3cc(C(=O)O)cc(O)c3C(=O)c3c(O[C@@H]4O[C@H](CO)[C@@H](O)[C@H](O)[C@H]4O)cccc31)c1cccc(OC3O[C@H](CO)[C@@H](O)[C@H](O)[C@H]3O)c1C2=O (stereo partly specified) | -9.0* | 5.2 | 68.4* | 100.5* | 1.8 | -5.8 | 99.4* | 89.6*
Cc1nc(N2C(=O)C(=O)/C(=C(/O)c3ccccc3)C2c2ccco2)sc1C (stereo unspecified) | 105.4 | 3.1 | 12.4 | 19.0 | 2.4 | -1.9 | . | .
CCCCNC(=O)c1onc(CSc2cc(C)cc(C)c2)c1C(=O)O | 94.7 | 14.2 | -3.1 | 35.3* | -0.4 | -2.9 | 26.0 | 4.4*
Cc1ccc(OC(C)C(=O)Nc2ccc(S(=O)(=O)Nc3nccs3)cc2)cc1 (stereo unspecified) | 120.2 | 3.5 | 3.1 | 37.6* | -0.8 | -2.6 | 22.7 | 6.5*
Cc1noc(NS(=O)(=O)c2ccc(NC(=O)c3ccc(N4C(=O)c5ccccc5C4=O)cc3)cc2)c1C | 99.0 | 7.3 | 9.4 | 73.5* | 0.2 | -8.8 | 59.0* | 25.5*
Nc1[nH]c2cc([N+](=O)[O-])ccc2c1-c1ccccn1 | 116.6 | 26.5 | 0.4 | 41.0* | 0.5 | -2.3 | 18.4 | 19.3*
Cc1ccc(-c2cc(C(=O)NN=Cc3cccc(Oc4ccccc4)c3)[nH]n2)cc1C | . | . | . | 14.9 | . | . | . | .
N#CC1=C2SCN(Cc3ccco3)CN2C(=O)CC1c1ccccc1F (stereo unspecified) | 96.6 | -0.8 | 1.6 | . | . | -0.3 | . | .
O=C(Nc1ccc(S(=O)(=O)O)cc1)c1ccc2c(c1)S(=O)(=O)c1ccccc1C2=O | 102.8 | 6.0 | -4.4 | 40.1* | 0.8 | -2.9 | 16.7 | 1.6

High-throughput results: PubChem BioAssay, several laboratories
